Source: PubChem BioAssay AID2557 (NMMLSC, 2010)
The campaign covered roughly 330,000 compounds. About 650 (0.2%) were called active. Rule as the data show it: active = inhibition above about 50%; inactive = the rest. The sample as a whole holds a higher share of actives than the screen did.

What follows are compounds tested against Integrin alpha-4 (Homo sapiens) (UniProt P13612) (assay: inhibition in human VLA-4 binding assay, primary screen, VLA-4 allosteric modulator project, MLPCN library, flow cytometry, VLA-4 expressing cells (AID 2557)). Conditions: ligand binding flow cytometry, active compounds read high, about 7 µM as worked out from the volumes in the protocol.
Integrin alpha-4 (Homo sapiens), sequence (P13612 whole entry, looked up): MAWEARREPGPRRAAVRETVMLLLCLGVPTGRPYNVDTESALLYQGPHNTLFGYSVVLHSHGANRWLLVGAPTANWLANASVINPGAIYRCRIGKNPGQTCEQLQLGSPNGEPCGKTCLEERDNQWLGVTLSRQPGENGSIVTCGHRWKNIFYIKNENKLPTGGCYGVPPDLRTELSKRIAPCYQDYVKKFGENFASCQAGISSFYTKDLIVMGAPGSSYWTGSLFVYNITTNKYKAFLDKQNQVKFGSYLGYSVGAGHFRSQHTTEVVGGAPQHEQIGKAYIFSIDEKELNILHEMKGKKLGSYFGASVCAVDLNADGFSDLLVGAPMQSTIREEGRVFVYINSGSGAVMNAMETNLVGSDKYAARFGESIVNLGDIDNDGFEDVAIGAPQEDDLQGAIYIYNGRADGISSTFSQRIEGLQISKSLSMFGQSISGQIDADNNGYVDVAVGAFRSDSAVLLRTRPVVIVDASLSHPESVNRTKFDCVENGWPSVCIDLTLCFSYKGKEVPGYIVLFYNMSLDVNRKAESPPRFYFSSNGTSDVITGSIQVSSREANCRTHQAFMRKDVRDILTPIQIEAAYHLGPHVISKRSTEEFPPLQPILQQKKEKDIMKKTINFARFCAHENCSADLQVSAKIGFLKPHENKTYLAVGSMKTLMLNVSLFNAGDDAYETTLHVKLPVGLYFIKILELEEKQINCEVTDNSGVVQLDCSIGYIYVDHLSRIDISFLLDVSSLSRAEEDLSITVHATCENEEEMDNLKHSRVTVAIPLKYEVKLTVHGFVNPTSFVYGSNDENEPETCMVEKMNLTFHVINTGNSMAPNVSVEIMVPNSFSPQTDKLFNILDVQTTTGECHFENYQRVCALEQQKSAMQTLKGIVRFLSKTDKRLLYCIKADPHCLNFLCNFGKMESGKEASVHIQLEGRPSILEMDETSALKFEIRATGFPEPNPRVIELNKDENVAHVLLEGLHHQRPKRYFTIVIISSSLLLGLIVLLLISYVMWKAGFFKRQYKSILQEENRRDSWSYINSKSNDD

inhibition, active:
Cc1cc(C(=O)OCC(=O)Nc2ccc(F)c(F)c2)c(C)o1 49.7%
CC(=O)NC12CC3CC(C1)CC(C(=O)N1CCN(S(=O)(=O)c4cccs4)CC1)(C3)C2 49.5%
Cc1cnc(NC(=O)CSc2nnc(C)s2)s1 58.3%
COc1cccc(N2CCN(C3CC(=O)N(c4ccc(Cl)cc4)C3=O)CC2)c1 (configuration not stated) 94.7%

inhibition, inactive:
O=C(NN1C(=O)C2C3C=CC(C4CC34)C2C1=O)c1ccc(Cl)cc1 (configuration not stated) 0.6%
Cc1ccc(SCC(=O)Nc2ncc(C)s2)cc1 -0.13%
O=S(=O)(O)c1nc2ccccc2n1Cc1ccc(Cl)cc1Cl 16.4%
COc1cccc(NC(=O)N2C3CCCC2CC(NC(C)=O)C3)c1 (configuration not stated) 9.9%
O=C(O)CC(Cc1ccccc1)C(=O)Nc1ccc([N+](=O)[O-])cc1 (configuration not stated) -9.76%
COc1ccc(-c2cc(C(=O)N3CCN(Cc4ccc5c(c4)OCO5)CC3)on2)cc1OC 4.54%
CS(=O)(=O)n1nc(-c2ccco2)nc1N 15.3%
Cc1ccc(S(=O)(=O)N2CCN(C(=O)COC(=O)CNC(=O)c3ccc(C(C)(C)C)cc3)CC2)c(C)c1 -0.38%
Cc1cc(C)nc(SCc2nnc(SCC(=O)OC3CCCCC3)o2)n1 -6.47%
CC1CC(C)CN(S(=O)(=O)c2cccc(C(=O)N3C(=O)c4cccc(N)c4C3=O)c2)C1 (configuration not stated) 3.91%
CCOC(=O)c1ccc(N2C(=O)CC(N3CCC(C(=O)OCC)CC3)C2=O)cc1 (configuration not stated) 24.6%
Cc1ccc(C2NC(=S)NC3=C2N2CCC3CC2)cc1 (configuration not stated) 2.28%
CSCc1cc(N(C)C)nc(SCc2ccc(Cl)cc2Cl)n1 -0.25%
COCCCn1c(-c2cccs2)nc2nc3ccccc3nc21 -3.42%
O=C(CSc1nnc(-c2ccco2)n1-c1ccccc1)NCCc1ccccc1 4.12%
C=C(C)CNC(=S)/N=c1\scc(C)n1CC 5.83%
COc1ccc(NC(=O)NC2CC3CCCC(C2)N3Cc2ccccc2)cc1 (configuration not stated) 6.26%
COc1ccc(CCNC(=O)CCC(=O)NC2CCCCC2)cc1OC 4.77%
